Assay results reported in PubChem BioAssay AID588474 (The Scripps Research Institute Molecular Screening Center, 2011).
Active and inactive are the calls of the source.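 Rule for the calls: active = inhibition of at least 75% in the gel-based probe competition assay; inactive = inhibition below 75%.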

target: Platelet-activating factor acetylhydrolase (Mus musculus) (UniProt Q60963); assay: mouse pPAFAH inhibitors, late-stage follow-up, orthogonal assay, biochemical, gel-based competitive ABPP, fluorescence (AID 588474); details: recombinant mouse pPAFAH, FP-Rh fluorescence, at 5 µM, active compounds read high
Sequence (Q60963 whole entry, looked up): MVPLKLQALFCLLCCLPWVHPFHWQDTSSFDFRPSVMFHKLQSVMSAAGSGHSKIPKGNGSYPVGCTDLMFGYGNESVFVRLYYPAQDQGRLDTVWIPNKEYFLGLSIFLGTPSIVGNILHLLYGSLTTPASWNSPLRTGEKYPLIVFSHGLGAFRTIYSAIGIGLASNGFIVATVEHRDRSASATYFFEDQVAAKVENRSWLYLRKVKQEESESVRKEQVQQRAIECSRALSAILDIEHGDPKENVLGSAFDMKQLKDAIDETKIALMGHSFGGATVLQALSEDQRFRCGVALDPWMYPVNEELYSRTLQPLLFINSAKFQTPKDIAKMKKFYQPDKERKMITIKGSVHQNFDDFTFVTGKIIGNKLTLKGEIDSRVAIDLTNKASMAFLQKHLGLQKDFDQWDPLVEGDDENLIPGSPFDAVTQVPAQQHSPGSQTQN

inhibition, inactive:
Cc1cc(/C=C(\C#N)C(=O)NCC2CCCO2)c(C)n1-c1ccc(Cl)cc1 (stereo unspecified) 9%
O=C(Oc1ccnc2cc(Cl)ccc12)N1CCOCC1 22%
O=C(Oc1nsnc1N1CCCCC1)N1CCOCC1 55%
Cc1ccc(-n2c(C)cc(/C=C(\C#N)C(=O)NCC3CCCO3)c2C)cc1 (stereo unspecified) 23%
CCn1c(NC(=O)c2cccc(Cn3cc(Cl)cn3)c2)nc2ccccc21 0%
CCOC(=O)N1CCN(C(=O)c2ccc3c(=O)n4c(nc3c2)CCCCC4)CC1 8%
COc1cccc(CNC(=O)CCC2CCCN(Cc3cc(Cl)ccc3O)C2)c1 (stereo unspecified) 24%
Cc1ccc(NS(=O)(=O)c2ccc3c(c2)oc(=O)n3C)cc1F 53%
CCOCCCNC(=O)c1ccc(N2CC3CC(C2)c2cccc(=O)n2C3)c(NC(=O)Nc2cccc(OC)c2)c1 (stereo unspecified) 21%
Cc1cc(C(=O)CSc2nc(N)cc(=O)[nH]2)c(C)n1CCc1ccc(Cl)cc1 6%
CC(=O)Nc1ccc(NC(=O)CCn2c(=O)oc3ccccc32)cc1 30%
Cc1cccc(C2=NN(c3ccc(Br)cc3)[C@@H](C(=O)N3CCOC3=O)[C@@H]2c2ccccc2)c1 18%
O=C(Oc1cccc(Oc2ccccc2)c1)N1CCOCC1 18%
CCCNC(=O)c1ccc(N2CC3CC(C2)c2cccc(=O)n2C3)c(NC(=O)Nc2ccc(CC)cc2)c1 (stereo unspecified) 18%
CCOC(=O)N1CCC(NC(=O)CC2C(=O)NCCN2Cc2ccccc2F)CC1 (stereo unspecified) 10%
COc1cccc(NC(=O)Nc2cc(C(=O)NC(C)C)ccc2N2CC3CC(C2)c2cccc(=O)n2C3)c1 (stereo unspecified) 41%
CCCCOC(=O)Nc1nnc(CCc2ccccc2)s1 22%
O=C(c1ccccc1)c1ccc(OC(=O)N2CCOCC2)cc1 55%
CCOC(=O)N1CCN(C(=O)c2cccc(S(=O)(=O)Nc3ccc(Br)cc3)c2)CC1 7%
CCOC(=O)N1CCN(C(=O)CCN2C(=O)COc3ccc(C)cc32)CC1 22%
Cc1ccc(NS(=O)(=O)c2ccc3[nH]c(=O)oc3c2)c(C)c1 18%
COc1cc(OC)c(NC(=O)CCNS(=O)(=O)c2ccc3c(c2)oc(=O)n3C)cc1Cl 6%
Cc1cccc(NS(=O)(=O)c2ccc3[nH]c(=O)oc3c2)c1C 17%
CCc1ccc(NC(=O)Nc2cc(C(=O)NCC3CCCO3)ccc2N2CC3CC(C2)c2cccc(=O)n2C3)cc1 (stereo unspecified) 8%
COc1cccc(NC(=O)Nc2cc(C(=O)NCC3CCCO3)ccc2N2CC3CC(C2)c2cccc(=O)n2C3)c1 (stereo unspecified) 18%
Cn1c(=O)oc2cc(S(=O)(=O)Nc3ccc(F)cc3)ccc21 24%
O=C(Oc1nsnc1N1CCOCC1)N1CCCCC1 65%
O=C(N/C=C/c1ccco1)OCc1ccccc1 -3%
CCOC(=O)NC(=O)CSc1nc(-c2ccc(C)c(C)c2)cn1-c1ccccc1 56%

inhibition, active:
O=C(/C=C/c1cccs1)c1cc(Br)ccc1OC(=O)N1CCOCC1 91%
O=C(Oc1ccc(Oc2ccccc2)cc1)N1CCC(O)CC1 82%
O=C(Oc1ccc(-c2ccccc2)cc1)N1CCCCC1 79%
O=C(Oc1nsnc1N1CCOCC1)N1CCOCC1 84%
O=C(CCCSc1ccc(Cl)cc1)Nc1cc(S(=O)(=O)N2CCOCC2)ccc1O 75%
CCCCOC(=O)c1ccc(OC(=O)N2CCOCC2)cc1 93%
O=C(Oc1ccc(-c2ccccc2)cc1)N1CCOCC1 98%
